Screening results as filed in PubChem BioAssay.
Lassa entry inh: Lassa virus entry inhibition; Lassa virus pseudotype entry inhibition, cell reporter; Potency, µM (doses to about 37.9 µM), for the others: top-dose activity change, negative = inhibition, actives largely listed as inhibitors; 300,000 tested, 1.2% active; calls by dose curve; tested in HEK293 cells; note: potency is the fitted concentration of half-maximal effect; nearly all actives have a fitted effect of over 50% in size
HCV inh: inhibitors of hepatitis C virus infection. Huh7.5.1 HCVcc-Cre infection, luciferase reporter, 44 h. Potency, µM (titrated, usually from 41.8 µM), for inactives: top-dose activity change, negative = inhibition, hits mostly inhibitors. 340,000 tested, 3.4% active; note: potency is the fitted concentration of half-maximal effect
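Infectious HCV cell culture screen: compound-treated cells (1,000/well, pre-plated 4 h) are infected with HCVcc-Cre at roughly 0.5 moi and grown 44 h. Infection is quantified by luciferase signal after 15 min substrate incubation at room temperature.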
MARV entry inh: blocks Marburg virus binding to or entry into cells | Marburg virus pseudotyped entry inhibition, cell reporter | Potency, µM (series often up to 37.8 µM), inactives show top-dose activity change, negative = inhibition, usual class: inhibitors | 300,000 tested, 1.8% active; calls by dose curve; tested in HEK293 cells; note: potency is the fitted concentration of half-maximal effect
Pf growth 96h: P. falciparum growth inhibition at 96 hour, primary screen for plastid delayed-death inhibitors; P. falciparum luciferase reporter growth, 96 h; Potency, µM (series often up to 28.7 µM), without a hit: top-dose activity change, negative = inhibition, hits mostly inhibitors; 320,000 tested, 6.9% active; AID 504834; note: potency is the fitted concentration of half-maximal effect
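Cell-based qHTS: luciferase-tagged P. falciparum in erythrocytes (2% hematocrit, 0.05% parasitemia final) incubated with compounds for 96 hours, 37 C, 5% CO2; luciferase detection reagent then added and luminescence measured.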
HCMV inh: inhibitors of human cytomegalovirus. 410,000 tested, 4.5% active. activity change, negative = inhibition, % at 57.5 µM. AID 1259415. HFF cells, HCMV-luciferase reporter, 72 h; stronger effect = lower value; in the data active = activity change below about -60%; inconclusive = no clear call, values can overlap the other calls; inactive = above about -39%
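Human foreskin fibroblasts infected with luciferase-reporter HCMV at MOI 1 PFU/cell, compounds at two doses. Luciferase measured 72 h post infection; normalized to buffer-only basal and Salinomycin (10uM) controls.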
Pf growth 48h: P. falciparum growth inhibition at 48 hours (one generation); P. falciparum luciferase growth in erythrocytes, 48 h; Potency, µM (series often up to 28.7 µM), for the others: at the top dose activity change, negative = inhibition, actives largely listed as inhibitors; AID 504832; 310,000 tested, 5.9% active; note: potency is the fitted concentration of half-maximal effect
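Parasite viability was followed by luminescence of a genomically integrated firefly luciferase. Cultures held 0.1% parasitemia at 2% hematocrit (final), incubated under 5% CO2 at 37 C.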
* = called active by the depositor; ? = inconclusive; / = no result given; ! = not confirmed by another sample; [ ] = another dose, or the depositor's remark. Most compounds without a hit are left out; they make up all but 14% or so of the library. Unless noted, calls come from the whole dose curve; as a rule, active = well fitted inhibition curve with a large enough effect; inconclusive = small, poorly fitted or top-dose-only effect, or another doubt; inactive = no such curve, though single readings can be large or run the other way. % is set by controls: 0 for no effect and ±100 for the full control effect.

SMILES	Lassa entry inh	HCV inh	MARV entry inh	Pf growth 96h	HCMV inh	Pf growth 48h
Cc1nnc(N/N=C/c2ccccc2O)n1N	?	21.6%	?	4.3%	-103.7*	-1.8%
COc1ccc(S[C@]2(c3nc(C)no3)CC(=O)N(C(=O)CCc3ccccc3)[C@@H]2c2ccc(OC)cc2)cc1	/	/	/	/	1.3	/
Cc1ccc(C)c(Nc2nn3c(=O)c4ccc(C(=O)NCc5ccccc5)cc4nc3s2)c1	0.5%[46.1 µM]	/	/	/	-0.7	/
O=C(NCc1ccc(F)cc1)c1ccc(CSc2nc3ccncc3n2Cc2ccc(F)cc2)cc1	/	/	?	/	-38.0	/
CN(C)CCOC1(Cc2ccc(F)cc2)CCC(C(C)(C)C)CC1 (stereo not drawn)	?	-9.5%	11.2µM*	/	?	/
CCN(CC(=O)Nc1ccccc1C(F)(F)F)C(=O)Cc1ccc2c(c1)CCC2	/	-8.1%	/	18.8%	0.0	?
CC1CCCCC1NC(=S)NC(=O)c1sc2ccccc2c1Cl (stereo not drawn)	6.1%	-0.7%	-7.2%	?	-11.0	?
O=C(CC1N=C2c3ccccc3N=C(SCc3ccc(F)cc3)N2C1=O)NCc1ccco1 (stereo not drawn)	6.9%	?	9.2%	13.1µM*	-21.8	0.738µM*
NNC(=O)CN1C(CN2CCOCC2)=Nc2ccc(Br)cc2C1c1ccccc1 (stereo not drawn)	-3.5%[46.1 µM]	17.8%	?	13.1µM*	-5.9	?
COc1ccc2nc(N3C(=O)/C(=C/c4ccccc4)NC3=S)sc2c1	?	?	-11.9%	0.828µM*	-19.9	?
COc1ccc(C(=O)Nc2ccc3c(c2)CCCN3S(=O)(=O)c2ccc(C)cc2)c(OC)c1	-3.6%[46.1 µM]	/	/	/	-10.9	/
CCOC(=O)C1CSCCS(=O)(=O)N1Cc1ccc(C)cc1 (stereo not drawn)	/	/	/	/	22.8	/
COc1ccc(CNc2ccc3c(c2)ncn3-c2ccccc2OC)cc1	1.6%	?	?	13.1µM*	?	14.7µM*
COc1ccc(N2CCN(C(=O)COC(=O)CNC(=O)c3ccc(Cl)cc3Cl)CC2)cc1	7.3%	9.7%	26.8%	60.8%	-21.8	-6.9%
Cc1cccc(NC(=O)c2ccc(F)c(S(=O)(=O)NCc3ccco3)c2)c1	/	?	/	?	-14.2	-0.5%
COc1cc2c(cc1NC(=S)Nc1cccc3ccccc13)oc1ccccc12	15.6%	2.51µM*	2.0%	/	25.8	-28.3%
COCCn1c(C)cc(C(=O)CSc2ccc3ccccc3n2)c1C	-10.1%	10µM*	2.1%	/	143.2	84.5%
O=C(CSc1cn[nH]n1)Nc1ccccc1C(F)(F)F	/	4.0%	17.9%[46.1 µM]	-1.8%	-2.3	12.7%
O=C1OC(Nc2ccc3c(c2)OCO3)c2ccccc21 (stereo not drawn)	-4.2%	?	-23.9%	4.5%	-97.0*	?
CC(=O)c1c(CSc2ccccc2)oc2ccc(O)c(CN(C)C)c12	?	?	?	1.6%	-69.5*	?
COc1ccc(NS(=O)(=O)c2cccc(NC(=O)CCC(=O)c3cccs3)c2)cc1	10.4%	8.2%	0.7%	?	-33.8	0.0%
Cc1ccc(C(=O)N2CCCC(Nc3ccc(F)c(F)c3)C2)cn1 (stereo not drawn)	/	6.0%	/	11.7µM*	-0.4	-0.6%
O=C(CN(c1ccc(Cl)cc1)S(=O)(=O)c1ccc(Cl)c([N+](=O)[O-])c1)NCCc1ccccc1	-2.2%	11.2µM*	?	?	36.7	?
CCOC(=O)c1c(-c2ccccc2)oc2ccc(O)c(CN3CCN(C)CC3)c12	?	12.6µM*	?	3.29µM*	-66.4*	3.7µM*
Cc1ccc(-n2nc(C)c3c(C)c(CCC(=O)NCc4ccccc4Cl)c(C)nc32)cc1	8.2%[46.1 µM]	/	24.5%[46.1 µM]	/	49.6	/
SMILES	Lassa entry inh	HCV inh	MARV entry inh	Pf growth 96h	HCMV inh	Pf growth 48h
O=C(Cn1nnc(N2CCOCC2)n1)NN=Cc1ccccc1Cl	/	/	/	/	-12.5	/
CC1=C(C(=O)NC2CC(C)(C)Cc3c2cnn3-c2cccc(F)c2)OCCO1 (stereo not drawn)	/	1.6%	/	?	-11.7	-9.6%
CCOC(=O)Nc1ccc2c(c1)N(C(=O)CN(C)C)c1ccccc1S2	/	/	/	/	3.6	/
CC1CCCCN1C(=O)c1ccc(C(=O)N2CCCCC2C)cc1 (stereo not drawn)	-3.2%	11.3%	12.8%	?	-2.6	-3.2%
Cc1cc2c3c(c1)C1(C(=O)N3C(C)(C)CC2C)C(C#N)=C(N)Oc2cc(O)ccc21 (stereo not drawn)	-9.1%	?	-3.2%	/	-39.5	11.7µM*
CC1(C(=O)NS(=O)(=O)c2ccc(Cl)cc2)CCN1C(=O)Cc1ccccc1Cl (stereo not drawn)	/	/	/	/	2.2	/
CNc1ncn(-c2c(C)cccc2C)c(=O)n1	/	/	/	/	-98.7*	/
O=C(NCCCCc1ccccc1)C12CN(Cc3ccccc3)CC1C(c1ccc([N+](=O)[O-])cc1)=NO2 (stereo not drawn)	/	?	-0.7%	?	-28.6	13.1µM*
CC(C)Oc1ccc(CNC(=O)Cc2ccc(NC(=O)N3CCSc4ncccc43)cc2)cc1	-11.1%[46.1 µM]	/	/	/	0.0	/
CC(=O)c1ccc(NC(=O)CN(C)S(=O)(=O)c2cc3c(cc2Cl)NC(=O)CO3)cc1	5.5%[46.1 µM]	/	/	/	7.8	/
O=C(O)CCN1C(=O)c2ccc(NC(=O)COc3ccccc3)cc2C1=O	-1.9%	21.6%	?	8.6%	5.3	42.7%
COC(=O)[C@]1(C)N[C@H](c2ccc(-c3ccccc3)cc2)[C@@H]2C(=O)N(C)C(=O)[C@@H]21	/	-8.6%	/	?	1.1	?
Cc1cccc2cc(C(c3nnnn3CC3CCCO3)N3CCCc4ccccc43)c(=O)[nH]c12 (stereo not drawn)	-7.9%	-8.0%	?	-18.7%	62.6	9.28µM*
COc1ccc2cc3cc(C(=O)NCc4ccc5c(c4)OCO5)oc3nc2c1	0.82µM*	-7.3%	?	-7.7%	-23.0	5.8%
CCC[C@@H](/C=C/C(=O)OCC)NC(=O)C(F)(F)F	/	/	/	/	-4.6	/
N#Cc1ccccc1NC(=O)C1CCCO1 (stereo not drawn)	/	/	/	/	-10.9	/
COc1ccnc(Oc2ccc(F)cc2)c1C(=O)N/C=N/OCc1ccc(Cl)cc1Cl	0.4%	-8.6%	13µM*	-27.9%	20.8	?
CCOC(=O)C(Cc1ccc(O)c([N+](=O)[O-])c1)N1C(=O)c2ccccc2C1=O (stereo not drawn)	24.8%	14.9%	?	/	3.5	/
CN(C)S(=O)(=O)c1cccc(NC(=O)CSc2ncnc3ccccc23)c1	?	7.94µM*	?	?	-15.1	?
CC(=O)N1c2ccc(S(=O)(=O)NCC3CCC(C(=O)N(C)Cc4ccccc4)CC3)cc2CC1C (stereo not drawn)	?	?	?	?	-7.4	13.1µM*
